Records with an inconclusive call do not appear. The source made the active and inactive calls. Unless noted, calls follow the shape of the dose curve; as a rule, active = well fitted curve in the direction sought with a large enough effect; inconclusive = small, poorly fitted or top-dose-only effect, or another doubt; inactive = no such curve, though single readings can be large; an effect the other way counts as inactive or inconclusive.
Experiments:
[1] = Cell Viability - Mesenchymal (AID 546);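 also: cells exposed to compound for 40 hours before reading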
Procedure, shortened: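 CellTiter-Glo luminescence (intracellular ATP, 20 min room temperature) after 40 hr compound exposure at 37 °C of 1000 glomerulus-derived human kidney mesenchymal cells/well; AC50 values obtained by fitting qHTS concentration-response data to the Hill equation.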

[2] = Cellular Toxicity (caspase-3) HepG2 (AID 654);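 also: cells exposed to compound for 16 hours before reading; 0% = DMSO alone and 100% = caspase signal from 100 µM tamoxifen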
Procedure, shortened: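 Concentration-response AC50 values reflect caspase-3/7 induction in HepG2 cells after 16 hours of compound exposure, quantified by luminescence from liberated aminoluciferin and referenced to 100 uM tamoxifen as full stimulation.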

[3] = Cellular Toxicity (caspase-3) Jurkat (AID 655); conditions: Jurkat caspase-3 activation, luminescence, DMSO = 0%, tamoxifen = 100%; at 92.2 µM (top of the series);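 also: cells exposed to compound for 16 h at 37 °C before reading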
Procedure, shortened: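 Luminescent caspase-3/7 readout (aminoluciferin substrate cleavage) in human T-cell leukemia Jurkat cells after 16 hr compound exposure. Concentration-response normalized to DMSO and 100 uM tamoxifen; AC50 by standard Hill equation.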

[4] = Cellular Toxicity (caspase-3) HUV-EC-C (AID 656)
Procedure, shortened: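 Luminescent caspase-3/7 activation (aminoluciferin substrate cleavage) in HUV-EC-C cells after 16 hr compound exposure, 37°C. Signal normalized to DMSO basal and 100 uM tamoxifen as 100%; AC50 from concentration-response fitted with the Hill equation.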

[5] = Cellular Toxicity (caspase-3) SHSY5Y (AID 657)
Procedure, shortened: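 Luminescent caspase-3/7 readout (aminoluciferin release) in SH-SY5Y cells after 16 h compound exposure in complete medium. Activity scaled between DMSO basal and 10 uM staurosporine as 100%; concentration-response fitted to Hill equation for AC50.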

[6] = Cellular Toxicity (caspase-3) BJ (AID 658);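 also: 0% = DMSO basal and 100% = 10 µM staurosporine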
Procedure, shortened: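 Caspase-Glo 3/7 luminescence, read 1 hr after reagent at room temperature, in normal BJ fibroblasts exposed 16 hours at 37 °C. AC50 values from Hill-equation concentration-response, scaled between DMSO basal and 10 uM staurosporine as 100%.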

[7] = Cellular Toxicity (caspase-3) MRC-5 (AID 659);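 also: 0% = DMSO basal and 100% = 10 µM staurosporine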
Procedure, shortened: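 Luminescent Caspase-Glo 3/7 read-out (1 h, room temperature) after a 16 h, 37 °C compound exposure of MRC-5 lung fibroblasts at 1500 cells/well. Concentration-response AC50 from Hill equation; 0% DMSO, 100% 10 uM staurosporine.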

[8] = Cellular Toxicity (caspase-3) Mesangial (AID 660);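 also: combined caspase 3 and 7 activity read by Caspase-Glo luminescence; cells exposed to compound for 16 h before the caspase read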
Procedure, shortened: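 AC50 values come from Hill-equation fits of caspase 3/7 activation, measured as Caspase-Glo luminescence in human glomerular mesangial cells exposed to compound for 16 h at 37 °C; 100% set by 100 uM tamoxifen.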

[9] = Cellular Toxicity (caspase-3) SK-N-SH (AID 661);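 also: 0% = DMSO basal and 100% = 10 µM staurosporine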
Procedure, shortened: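 Apoptosis readout in SK-N-SH neuroblastoma: Caspase-Glo 3/7 luminescence following 16 hr treatment in complete culture medium. Normalization used DMSO and 10 uM staurosporine controls.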

[10] = target: 3',5'-cyclic-AMP phosphodiesterase 4B (Homo sapiens) (UniProt Q07343); assay: qHTS Assay for Inhibitors of PDE-IV (AID 607; active = well fitted activation curve with a large enough effect in the main read-out, with a control signal flat, not every such curve was filed as active; also: potency is read from the fitted curve at half-maximal effect)
Procedure, shortened: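 ACTOne HEK293 cells carry a modified cAMP-gated CNG channel and express endogenous PDE4; plated 1000 cells/well, compounds up to 22.9 uM final. Membrane-potential dye fluorescence (ex 535/em 590) was read; parental cells received 10 uM forskolin + 100 uM RO 20-1724.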

Chain of 3',5'-cyclic-AMP phosphodiesterase 4B (Homo sapiens) (Q07343 whole entry, looked up): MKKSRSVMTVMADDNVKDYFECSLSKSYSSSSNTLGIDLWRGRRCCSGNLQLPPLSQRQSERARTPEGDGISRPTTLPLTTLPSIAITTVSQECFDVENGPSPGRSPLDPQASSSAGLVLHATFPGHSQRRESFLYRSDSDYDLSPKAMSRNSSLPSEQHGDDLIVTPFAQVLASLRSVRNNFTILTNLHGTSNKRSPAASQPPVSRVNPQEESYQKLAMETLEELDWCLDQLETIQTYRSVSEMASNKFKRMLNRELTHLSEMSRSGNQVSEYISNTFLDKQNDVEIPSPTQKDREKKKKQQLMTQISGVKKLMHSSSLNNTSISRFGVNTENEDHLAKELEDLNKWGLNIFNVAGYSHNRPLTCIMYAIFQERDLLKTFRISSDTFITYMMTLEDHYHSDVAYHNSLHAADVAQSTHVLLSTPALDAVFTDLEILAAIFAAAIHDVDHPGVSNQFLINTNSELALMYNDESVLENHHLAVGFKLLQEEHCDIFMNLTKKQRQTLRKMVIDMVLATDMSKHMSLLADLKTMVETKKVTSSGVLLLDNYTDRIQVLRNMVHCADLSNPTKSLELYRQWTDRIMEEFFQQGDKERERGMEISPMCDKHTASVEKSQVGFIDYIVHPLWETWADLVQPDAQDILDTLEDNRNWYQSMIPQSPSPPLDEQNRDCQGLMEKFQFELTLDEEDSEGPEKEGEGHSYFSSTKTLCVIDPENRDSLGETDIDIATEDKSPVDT

COC(C)=O
inactive: outcome [1] | outcome [2] | caspase-3 activation [3] -0.555% | outcome [4] | outcome [5] | outcome [6] | outcome [7] | outcome [8] | outcome [9]

COc1cc(C[C@H]2C(=O)OC[C@@H]2Cc2ccc(OC)c(OC)c2)ccc1O
active: Potency [10] 3.79 µM

NCCCC(=O)O
inactive: Potency [10]

CN(C)Cc1ccccc1
inactive: outcome [1] | outcome [2] | caspase-3 activation [3] 0.691% | outcome [4] | outcome [5] | outcome [6] | outcome [7] | outcome [8] | outcome [9]

C=Cc1ccccc1
inactive: outcome [1] | outcome [2] | caspase-3 activation [3] -0.459% | outcome [4] | outcome [5] | outcome [6] | outcome [7] | outcome [8] | outcome [9]

CCCCCCCCCC(=O)O
inactive: outcome [1] | outcome [2] | caspase-3 activation [3] -4.13% | outcome [4] | outcome [5] | outcome [6] | outcome [7] | outcome [8] | outcome [9]

Cc1ccc(OC[C@H](O)[C@H](C)NC(C)C)c2c1CCC2
inactive: Potency [10]

CC(=O)C1=C(O)C=C2Oc3c(C(C)=O)c(O)c(C)c(O)c3[C@]2(C)C1=O
inactive: Potency [10]

O=C(O)c1cc2ccccc2c(Cc2c(O)c(C(=O)O)cc3ccccc23)c1O
inactive: Potency [10]

COc1ccc2[nH]c(=O)c3c(c2c1)OC(C)(C)C=C3
inactive: Potency [10]

O=C(O)CC(O)(CC(=O)O)C(=O)O
active: caspase-3 activation [3] 101%
inactive: outcome [1] | outcome [2] | outcome [4] | outcome [5] | outcome [6] | outcome [7] | outcome [8] | outcome [9]

— PubChem BioAssay (NCATS)
